Experimental findings from PubChem BioAssay AID1851 (National Center for Advancing Translational Sciences (NCATS), 2009) are described below.

In all, about 16,000 compounds went through this assay and about 5,700 (36%) were called active. Inconclusive results (about 24%) are left out. The list shows a part of the results. Values without a mark were called inactive. Calls come from the whole dose curve; as a rule, active = well fitted curve in the direction sought with a large enough effect; inconclusive = small, poorly fitted or top-dose-only effect, or effect the other way; inactive = no such curve, though single readings can be large or run the other way.
% is set by controls: 0 for no effect and ±100 for the full control effect.

Sequence of Cytochrome P450 1A2 (Homo sapiens) (P05177 whole entry, looked up): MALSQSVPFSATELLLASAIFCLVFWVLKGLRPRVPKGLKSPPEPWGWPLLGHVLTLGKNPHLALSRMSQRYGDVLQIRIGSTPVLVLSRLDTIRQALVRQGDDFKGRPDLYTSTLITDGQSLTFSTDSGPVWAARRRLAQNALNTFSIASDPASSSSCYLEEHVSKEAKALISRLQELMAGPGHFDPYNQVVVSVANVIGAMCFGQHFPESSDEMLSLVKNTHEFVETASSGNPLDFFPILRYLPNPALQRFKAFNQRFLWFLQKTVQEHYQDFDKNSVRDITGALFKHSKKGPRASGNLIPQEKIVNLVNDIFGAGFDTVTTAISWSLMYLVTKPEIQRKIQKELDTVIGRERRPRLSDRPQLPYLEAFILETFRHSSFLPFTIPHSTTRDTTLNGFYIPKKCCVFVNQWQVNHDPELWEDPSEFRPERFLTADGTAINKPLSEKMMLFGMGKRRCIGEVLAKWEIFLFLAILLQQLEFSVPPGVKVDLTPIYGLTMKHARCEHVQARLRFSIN

This test addresses Cytochrome P450 1A2 (Homo sapiens) (UniProt P05177). Put plainly: Cytochrome panel assay with activity outcomes. As to conditions: recombinant CYP, pro-luciferin dealkylation, luminescence, p450-cyp1a2; series mostly up to 57.1 µM.
As for `Cc1ccnc(NCn2nnc3ccccc32)c1`, the AC50 (in general, the concentration giving half of the maximal activity seen) is 28.2 µM (active).

Consider `Cc1cccc(NC(=S)N2CCC(N(C)CC3CCCO3)CC2)c1C` (stereo not drawn), for which the AC50 result was “inactive”.

Take `CCN1C(=O)[C@H]2[C@H]3[C@H](O)[C@H](O)C/C(=N/NC(=O)OCc4ccccc4)[C@@H]3CC[C@@H]2C1=O`: the activity, negative = inhibition was -2.34% [at 11.4 µM].

With `COc1ccccc1N1CCN(CCCCNS(=O)(=O)c2cccc3c(N(C)C)cccc23)CC1`, the AC50 entry is “inactive”.

For the compound `COc1ccccc1CNc1nc(-c2ccccc2CN(C)C)nc2ccccc12`, the half-maximal activity concentration (AC50) was 0.794 µM (active).

Take `CN1CCC(=NNC(=O)CSCc2ccccc2)CC1`: the concentration at half-maximal activity (AC50) is 14.1 µM (active).

With `NCC[C@H]1CCC[C@H](CCN)N1`, the AC50 entry is “inactive”.

Regarding `CC[C@H](CO)NCCN[C@@H](CC)CO`, the activity, negative = inhibition is -2.46% [at 25.6 µM].

With `Cc1ccc(C)c(NC(=O)NCc2ccc(Cl)cc2)c1`, the AC50 is 0.794 µM (active).

Take `COC(=O)c1cnn(C(=O)c2ccccc2Br)c1N`: the AC50 was 8.91 µM (active).

As for `COCCN=C1Sc2nc3c(C)cccc3cc2CN1Cc1ccco1`, the half-maximal activity concentration (AC50) is 0.631 µM (active).

Turning to `COc1ncc2ncc(=O)n(C)c2n1`, the AC50 was 12.6 µM (active).

As to `CCC(C)[C@H](NC(=O)NC1CCN(Cc2ccccc2)CC1)C(=O)OC` (stereo partly drawn), the AC50 result is “inactive”.

On to `CC(C)NCCOCCSc1ccc(Cl)cc1`, for which the AC50 is 5.01 µM (active).

For `Cc1cc(C)c2c(SCc3ccc(Cl)cc3Cl)nc(N)nc2n1`, the concentration at half-maximal activity (AC50) is 3.16 µM (active).

As for `Cc1ccc(C(=O)N/N=C/c2cc(C)n(-c3ccc(Br)cc3)c2C)cc1[N+](=O)[O-]`, the AC50 entry is “inactive”.

`CCOC(=O)N1CCN(c2nc(-c3ccco3)cc(C(F)(F)F)n2)CC1`: the concentration at half-maximal activity (AC50) is 0.501 µM (active).

As for `NCCCCCCNS(=O)(=O)c1cccc2c(Cl)cccc12`, the AC50 was 7.94 µM (active).

Consider `COc1ccc(NC(=O)N2CC3(CCN(C(C)=O)CC3)C2)cc1`, for which the AC50 result was “inactive”.

In the case of `Clc1cccc(Cl)c1NC1=NCCN1`, the AC50 entry was “inactive”.

Take `Cc1ccc(S(=O)(=O)/N=C(/Nc2c(C)n(C)n(-c3ccccc3)c2=O)c2ccc(Cl)cc2)cc1`: the AC50 result is “inactive”.

Regarding `Cc1cc(C)n(C(=O)c2cc3ccccc3c(=O)o2)n1`, the AC50 was 7.08 µM (active).

For `Cc1ccc(NC(=O)CCc2c(C)nc3ncnn3c2C)nc1`, the AC50 entry was “inactive”.

Take `NCCNC(=S)S`: the activity, negative = inhibition was -13.2% [at 2.29 µM].

As to `O=C(CCN1CCCCC1)N1CCc2c([nH]c3ccccc23)[C@H]1c1cccnc1`, the activity, negative = inhibition is -19.7% [at 2.29 µM].

For `C/C(=N\NC(=O)c1ccc(Cl)cc1)c1cccc(NC(=O)C(C)C)c1`, the half-maximal activity concentration (AC50) was 3.55 µM (active).

For `O=C(CSc1nc2ccccc2s1)Nc1nccs1`, the AC50 is 2.24 µM (active).

As for `CC(=O)Nc1ccc(OC[C@@H](O)CNC(C)C)cc1`, the AC50 entry was “inactive”.

Take `CCc1nnc(NC(=O)C2Cc3ccccc3CN2S(=O)(=O)c2ccc(C)cc2)s1` (stereo not drawn): the AC50 entry was “inactive”.

On to `Cc1ccc(C2=C(Cl)C(=O)C(c3ccc(C)cc3)=C(Cl)C2=O)cc1`, for which the activity, negative = inhibition was -16.9% [at 2.29 µM].

In the case of `COc1cc(OC)cc(C(=O)NC(=S)NCCc2ccccc2)c1`, the AC50 is 1.26 µM (active).

As to `COc1ccc(/C=C(\C#N)C(N)=O)cc1OC`, the AC50 is 3.16 µM (active).

As for `COc1cccc(CSc2nnc(C(F)(F)F)n2Cc2ccc(F)cc2)c1`, the half-maximal activity concentration (AC50) was 11.2 µM (active).

For the compound `Cc1ccc(-c2ccc(CCC(=O)O)n2CC2CCCO2)cc1` (stereo not drawn), the AC50 entry is “inactive”.

For `CC(C)/C(=N/[N+](C)(C)C)c1ccccc1`, the activity, negative = inhibition was -16.2% [at 2.29 µM].

For the compound `CCN1CCc2c(sc(N)c2C(N)=O)C1`, the AC50 result is “inactive”.

Take `Cc1ccc(NC(=O)N/C=C/c2ccc(Cl)cc2)cc1`: the AC50 entry was “inactive”.

On to `COC(=O)c1sc2ncccc2c1OCc1c(Cl)cccc1Cl`, for which the concentration at half-maximal activity (AC50) was 0.158 µM (active).

Consider `C=CCNC(=S)Nc1ccc2nc(C)c(C)nc2c1`, for which the half-maximal activity concentration (AC50) is 4.47 µM (active).

As for `COc1cccc(C(=O)n2c(SC)nc3cc4c(cc32)OCCO4)c1`, the concentration at half-maximal activity (AC50) was 5.01 µM (active).

Consider `CS(=O)(=O)c1ccccc1-c1nc(-c2cc(C(F)(F)F)cc(C(F)(F)F)c2)no1`, for which the AC50 entry is “inactive”.

Regarding `O=C(Nc1ccc(Cl)cc1)c1cnc(-c2ccccc2)nc1-c1ccccc1`, the half-maximal activity concentration (AC50) is 0.708 µM (active).

As to `O=[N+]([O-])c1ccc(Nc2nc3ccccc3s2)cc1`, the activity, negative = inhibition was -20% [at 11.4 µM].

As to `CCOCCCNC(=O)CCS(=O)(=O)Cc1ccc(C)cc1`, the AC50 entry is “inactive”.

Turning to `Cc1ccc(S(=O)(=O)c2cc(C#N)c(=O)[nH]c2N)cc1`, the AC50 result was “inactive”.

For the compound `COc1ccc(OC)c2[nH]c(=O)c(CCNC(=O)COc3ccccc3)cc12`, the AC50 is 11.2 µM (active).

`CS(=O)(=O)Nc1cccc(-c2nccc(-n3ccnc3)n2)c1`: the concentration at half-maximal activity (AC50) was 0.2 µM (active).

Turning to `CCCNC(=S)Nc1ccc(Br)cc1`, the AC50 was 7.08 µM (active).

`CC(C)NC(=O)N1CCC2(CC1)CCN(C(=O)c1cc(C(F)(F)F)cc(C(F)(F)F)c1)CC2`: the AC50 entry is “inactive”.

With `CCCCc1c(O)nc(SCCN(C)C)n(-c2ccccc2)c1=O`, the AC50 result was “inactive”.

For the compound `C[C@H](O)C(=O)C1=Nc2c(nc(N)[nH]c2=O)NC1`, the AC50 result is “inactive”.

With `COc1ccc(-c2noc(N(C)CC(=O)Nc3cccc(C(F)(F)F)c3)n2)cc1`, the AC50 is 5.01 µM (active).

In the case of `O=C(c1csnn1)N1CCC[C@@]2(CCN(Cc3nccs3)C2)C1`, the AC50 result was “inactive”.

Consider `O=C(Nc1ccccc1)c1cc([N+](=O)[O-])ccc1Cl`, for which the AC50 was 0.631 µM (active).

With `C[C@@H]1CN(CCCn2c3ccccc3c3ccccc32)C[C@H](C)N1`, the AC50 is 0.794 µM (active).

Turning to `CC(CO)Nc1nc(SCc2ccccc2)nc2sc3c(c12)CCC3` (stereo not drawn), the concentration at half-maximal activity (AC50) was 0.2 µM (active).

With `COC(=O)[C@@]1(Cc2ccc(OC)cc2)[C@H]2c3cc(C(=O)N4CCCC4)n(CCc4c[nH]c5ccc(O)cc45)c3C[C@H]2CN1C(=O)c1ccccc1`, the AC50 entry was “inactive”.

Turning to `COc1c(NC(C)=O)c2ccccc2c2ccccc12`, the half-maximal activity concentration (AC50) is 0.398 µM (active).

As to `O=C(O)CSc1ccn(Cc2ccccc2)c1`, the activity, negative = inhibition is -14.3% [at 11.4 µM].

As to `O=C(O)c1nn(-c2ccccc2)nc1-c1nn(-c2ccccc2)nc1C(=O)O`, the AC50 entry was “inactive”.

For `Cc1cc(Cl)ccc1OC(C)C(=O)Nc1ccc(S(=O)(=O)Nc2cnc3ccccc3n2)cc1` (stereo not drawn), the AC50 entry was “inactive”.

For `COc1ccc2[nH]cc(CCNc3ncncc3-c3ccc(N(C)C)cc3)c2c1`, the AC50 was 0.251 µM (active).

Take `COc1ccc(CCN2C(=NC(=O)CCC(=O)O)SC3CS(=O)(=O)CC32)cc1` (stereo not drawn): the AC50 entry was “inactive”.
